Experimental data published in PubChem BioAssay AID463193 (University of Pittsburgh Molecular Library Screening Center, 2010).
Out of some 190,000 compounds screened, about 1,900 (1%) were called active. The sample holds actives, similar compounds and a random draw of the others, so the mix is not that of the screen.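 Rule for the calls: active = percentage of spot-positive cells more than 3 SD above its plate mean, without a fluorescence outlier flag or 80% toxicity; inconclusive = no clear call, values can overlap the other calls; inactive = the rest.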

Assay: autophagy modulators in MEF cells, primary screen, imaging, high-content, MEF GFP-LC3 (AID 463193);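 for % cells with GFP-LC3 spots: spot-positive cell cutoff set from DMSO-treated cells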;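 for toxicity: cell loss after 18 h compound exposure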
Conditions: MEF GFP-LC3 puncta imaging, at 10 µM; % cells with GFP-LC3 spots: stronger effect = higher value; toxicity: measured here: cell loss, nuclei count

Row | SMILES | % cells with GFP-LC3 spots | toxicity [%]
1 | COc1ccc(C2CC(c3ccc(Cl)cc3Cl)Nc3nc(N)nn32)cc1OC (configuration not stated) | 14.3% (active) | 1.79
2 | CCOCCCNC(=O)C(NC(=O)c1ccccc1O)c1ccccc1 (configuration not stated) | 5.35% (inactive) | -34
3 | O=C(NCc1ccncc1)C(=O)NCc1ccco1 | 0.301% (inactive) | -9.14
4 | CCc1nn(-c2cc(Oc3cccc4ccccc34)nc(-c3ccccc3)n2)c(N)c1C#N | 19.2% (active) | -18
5 | CCC(C)(C)NC(=O)/C=C/c1cc(OC)c(OC)c(S(=O)(=O)N2CCc3ccccc32)c1 | 11.3% (inactive) | 20
6 | O=c1cc(-c2ccccc2)[nH]c2cc(F)ccc12 | 3.89% (inactive) | -7.91
7 | CCCOC(=O)c1[nH]c2c(c1C)C(=O)CC(c1cc(OC)c(OC)c(OC)c1)C2 (configuration not stated) | 12.1% (inactive) | 15.9
8 | O=C(NCC(=O)N(CC1CCCO1)C(C(=O)NC1CCCCC1)c1ccccc1)c1ccco1 (configuration not stated) | 0.515% (inactive) | -9.95
9 | O=C(CS(=O)(=O)c1ccccc1)Nc1ccc(S(=O)(=O)Nc2ccccn2)cc1 | 0.85% (inactive) | 0.1
10 | COC(=O)c1ccc(NC(=O)c2cc(Cl)ccc2OC)cc1 | 0.193% (inactive) | -8.44
11 | O=C(Cc1ccc(Cl)cc1)NCc1nc(-c2ccccc2)no1 | 1.76% (inactive) | 18
12 | N#C/C(=C\c1ccccc1C(F)(F)F)C(=O)Nc1ccccc1F | 17.6% (inactive) | -10.6
13 | CCOC(=O)c1cc(NC(=O)c2ccc(Cl)cc2)c(=O)oc1-c1ccccc1 | 15.9% (active) | -0.561
14 | Cc1cc(C)c(S(=O)(=O)NCCCN2CCOCC2)cc1Br | 19.8% (active) | 9.5
15 | CCSc1nc(C)nc2c1oc1ccccc12 | 7.02% (inactive) | 8.62
16 | C/C(=N\NC(=O)c1ccc(NS(=O)(=O)c2cccs2)cc1)c1ccc2ccccc2c1 | 20.7% (inactive) | -14.3
17 | CC1(C)C2CCC1(C)C(OC(=O)c1ccc(O)cc1)C2 (configuration not stated) | 19.1% (inactive) | 2.39
18 | C=CCn1c(CCNC(=O)c2ccccc2F)nnc1SCC(=O)Nc1ccc(OC)cc1 | 1.65% (inactive) | 10.4
19 | C=CCNC(=O)CC12CC3CC(C1)CC(CC(=O)NCC=C)(C3)C2 | 23% (inactive) | 16.8
20 | Cn1c(=O)c([N+](=O)[O-])c(Oc2ccccc2)c2ccccc21 | 0.277% (inactive) | -4.02
21 | CCN1C(=O)/C(=c2\s/c(=C3\Sc4ccccc4N3C)c(=O)n2C)N(C)C1=S | 1.17% (inactive) | 19.3

Row | SMILES | % cells with GFP-LC3 spots | toxicity [%]
22 | CC(Oc1cccc(NC(=O)c2cccs2)c1)C(=O)c1ccccc1 (configuration not stated) | 9.23% (inactive) | 21.1
23 | COc1ccc(/C=C/C(=O)NC(=S)NN2CCCCC2c2cccnc2)cc1 (configuration not stated) | 2.8% (inactive) | 2.51
24 | Nc1ccc(Nc2ccccc2)cc1 | 3.14% (inactive) | 23.3
25 | O=C1/C(=C\c2cccnc2)CN(Cc2ccccc2)C/C1=C\c1cccnc1 | 52.1% (active) | -17.6
26 | CCCc1[nH]nc2c1C(c1c(C)nn(-c3ccccc3)c1Cl)C(C#N)=C(N)O2 (configuration not stated) | 16.1% (inactive) | 24.7
27 | CCC(=O)c1ccc(OCC(O)CN2CC(C)OC(C)C2)cc1 (configuration not stated) | 5.51% (inactive) | -8.47
28 | Cc1ccccc1Cn1nc(C)c(NC(=O)C(F)(F)F)c1C | 25.2% (inactive) | -15.5
29 | O=C(c1cccc(C(=O)N2CCN(c3ccc(F)cc3)CC2)c1)N1CCN(c2ccc(F)cc2)CC1 | 13% (inactive) | -26
30 | CC(Sc1nc2ccccc2c(=O)n1Cc1ccco1)C(=O)c1ccccc1 (configuration not stated) | 11.8% (inactive) | -5.88
31 | COc1cc2c(cc1OC)CC1(CCCCC1)N=C2 | 0.564% (inactive) | -2.01
32 | CN(C)S(=O)(=O)c1ccc2oc(SCC(=O)Nc3ccccc3F)nc2c1 | 0.884% (inactive) | -4.66
33 | Cc1cnc(C(=O)OCC(=O)NCCCc2ccccc2)cn1 | 19.9% (inactive) | 14.4
34 | O=c1nc2s/c(=C\c3ccco3)c(=O)n2nc1Cc1ccccc1 | 1.32% (inactive) | -3.5
35 | N=c1c2c(-c3ccccc3)c(-c3ccccc3)n(Cc3ccccc3)c2ncn1CCCO | 32% (active) | 9.38
36 | Cc1ccc(NC2=C(Cl)C(=O)OC2OC(=O)c2ccccc2C)cc1 (configuration not stated) | 9.77% (inactive) | 12.9
37 | CCOCCCNC(=O)C(NC(=O)c1ccc(=O)[nH]c1)c1ccc(Cl)cc1 (configuration not stated) | 28% (active) | 44.6
38 | COC(=O)c1ccccc1NC(=O)c1cncc(Br)c1 | 6.11% (inactive) | -8.54
39 | O=C(CSc1nc2ccccc2[nH]1)c1cccs1 | 0.463% (inactive) | 5.37
40 | COc1cccc2sc(Nc3nc(C)c(C(C)=O)s3)nc12 | 21.8% (active) | 46.9
41 | CCCN1CC=C2C(C#N)=C(N)C(C#N)(C#N)C(c3cc(OC)ccc3OC)C2C1 (configuration not stated) | 99.7% (active) | 9.7
